Rows were chosen to be rich in hits. Some 2.1% of all compounds tested hit in one or more screens of this group.
NFkB transloc inh = inhibitors of IL-1B driven NFkB p65 nuclear import, primary screen, imaging, HUVEC, IL-1B stimulus, high-content imaging | 94,000 tested, 0.43% active | inhibition, % at 2 µM | HUVEC IL-1B NFkB p65 nuclear translocation imaging;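 active = inhibition above about 30% together with a positive call from visual inspection of the well image, limit read from the data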;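 also: nuclear over cytoplasmic p65 intensity ratio measured by imaging; 0% = IL-1B stimulated DMSO wells and 100% = unstimulated DMSO wells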
HUVEC tox IL1B = cytotoxicity in IL-1B stimulated HUVEC, primary screen, cytotoxicity control for IL-1B NFkB translocation project, imaging, Hoechst nuclear count, IL-1B stimulus; HUVEC cell count loss; cell count reduction, % at 2 µM; 94,000 tested, 0.41% active; AID 845, 2007;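 active = cell count reduction more than 3 SD above the screen-wide mean, cut at about 70% in these data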;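 also: normalized per plate to untreated control cells as the no-loss baseline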
Measles CPE = compounds protecting cells from measles virus cytopathic effect, primary screen, measles RdRp inhibitor project, single point, MLSMR library, absorbance; Measles virus-infected cells, CPE protection; protection (pct of control), % at 4 µM; 140,000 tested, 1.5% active; AID 841, 2007; in the data active = protection mostly above about 24%, no sharp cut-off; inactive = mostly below about 26%
NFkB transloc pot = enhancers of NFkB p65 translocation in HUVEC – imaging, IL-1B stimulus, high-content imaging, primary screen; 94,000 tested, 0.3% active; activation, % at 2 µM; HUVEC IL-1B NFkB p65 nuclear translocation imaging; AID 819, 2007;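 active = activation above 40%, about the mean plus 3 SD, also judged a hit on visual image review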;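 also: percent activation is computed from the nuclear over cytoplasmic p65 intensity ratio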
* hit, by the source's call; ? = inconclusive; . = no result shown.

SMILES	NFkB transloc inh	HUVEC tox IL1B	Measles CPE	NFkB transloc pot
O=C(COc1ccc(F)cc1Br)NCc1ccccn1	-19	-2	17	19
CC1(C)CC(=O)C=C(N=CC2=C(O)CC(C)(C)CC2=O)C1	10	-34	52*	-10
CCOc1ccc2nc(NC(=O)c3cccnc3)sc2c1	.	.	2	.
O=C(CCC(=O)N1CCc2ccccc21)N1CCc2ccccc21	-17	-25	.	17
O=C(N/N=C/c1cccs1)c1ccccn1	-3	-17	42*	3
CCN1CCN(CCNC(=O)c2cn(Cc3ccccc3F)nn2)CC1	-13	4	41*	13
Cc1cc(N)n(-c2ncnc3scc(-c4ccccc4)c23)n1	5	8	5	-5
O=c1c2ccccc2nc(-c2ccccc2)n1CCCN1CCOCC1	-5	7	25*	5
CNC(=O)c1[nH]cnc1C(=O)Nc1ccc(C)cc1	-11	-8	15	11
N#Cc1cc(-c2ccccc2)cn(Cc2c(Cl)cccc2Cl)c1=O	.	.	53*	.
Cc1ccnc(SCCn2c(N3CCOCC3)nc3c2c(=O)n(C)c(=O)n3C)n1	4	37	.	-4
Cc1c(C(=O)O)c2cc(O)ccc2n1-c1ccccc1	-24	-8	16	24
O=C(OCn1nnc2ccccc2c1=O)c1cn(-c2ccccc2)nc1-c1cccnc1	-98	-7	7	98*
COc1ccc2o/c(=N\O)c(C(=O)Nc3ccccc3OC)cc2c1	8	76*	5	-8
Cc1cccc(Cn2c(=O)c3c(nc4n3CCCN4Cc3ccccc3)n(C)c2=O)c1	-101	-6	7	?
CCN1CCc2c(sc(NC(=S)NC(=O)c3ccccc3)c2C#N)C1	27	93*	1	-27
O=C(NO)c1ccccc1O	.	.	11	.
O=C(NCC(c1cccnc1)N1CCN(c2ccccc2)CC1)c1ccc2c(c1)OCO2 (stereo not given)	-32	-2	5	33
CCCCOC(=O)C1=C(C)Nc2nnnn2C1c1ccccc1Cl (stereo not given)	-4	-5	3	4
Cc1ccc(NC(=O)c2nc[nH]c2C(=O)Nc2ccc(C)cc2)cc1	10	12	59*	-10
Cc1c(C)c2c(C)[nH]nc2oc1=O	14	76*	3	-14
COc1ccc(C(=O)c2ccc(OC)c3cccc(O)c23)cc1OC	-11	-7	16	11
O=C(CSc1ncccn1)N/N=C/c1cccc([N+](=O)[O-])c1	.	.	3	.
O=C1/C(=C\c2ccco2)SC(=S)N1c1ccc(O)cc1	.	.	39*	.
O=C(Nc1ccc2c(c1)OCO2)c1ccncc1	4	-5	26*	-4
SMILES	NFkB transloc inh	HUVEC tox IL1B	Measles CPE	NFkB transloc pot
CCCCOC(=O)Nc1ccc(C)c(Cl)c1	28	91*	23	-28
O=C(/C=C/c1cccc([N+](=O)[O-])c1)NCCN1CCOCC1	1	7	2	-1
COc1ccc(S(=O)(=O)N2CCCN(CC(=O)C(C)(C)C)CC2)cc1	5	-6	48*	-5
COc1ccc(C2=NN(C)C(=NCc3ccccc3)SC2)cc1	36*	-5	13	-36
CCC(=O)NC(=S)N1CCN(c2ccc([N+](=O)[O-])cc2Cl)CC1	18	10	29*	-17
COc1ccc(-c2cn3ccc4ccccc4c3n2)cc1	-40	-24	22	40*
COc1ccc(/C=N/NC(=O)c2csc(-n3nc(C)cc3C(F)(F)F)n2)cc1	11	6	13	-11
COc1cccc(N2CCN(C3CC(=O)N(c4ccc(C)c(Cl)c4)C3=O)CC2)c1 (stereo not given)	.	.	19	.
O=C(NNS(=O)(=O)c1ccc2ccccc2c1)c1cccs1	.	.	29	.
O=C(c1ccccc1)N1CCN(C2c3cccc4cccc(c34)C2NS(=O)(=O)c2ccccc2)CC1 (stereo not given)	.	.	8	.
O=C(OCc1nnc(-c2ccccc2)o1)C1CCN(S(=O)(=O)c2cccs2)CC1	20	8	1	-20
CCCn1c(SCC(=O)Nc2nc(C)c(C(=O)OC)s2)nnc1C(C)C	0	-18	31*	0
CCCCCCn1c(CN2CCN(C(=O)OCC)CC2)nc2c1c(=O)n(C)c(=O)n2C	10	37	.	-10
CC(C)CC1(C)NC(=O)N(CCN2C(=O)c3ccccc3C2=O)C1=O (stereo not given)	9	-20	5	-9
CC(C)N(C(=O)Cn1c(-c2ccccc2Cl)nc2ccccc21)c1ccccc1	.	.	34*	.
OC(C#Cc1ccccn1)c1cccs1 (stereo not given)	-14	-25	29	14
CNC(=O)NC(=O)C(C)OC(=O)c1cc2c(s1)CCCCC2 (stereo not given)	.	.	29*	.
Cc1csc(Sc2nc3c(c(=O)[nH]c(=O)n3C)n2Cc2ccccc2Cl)n1	31*	16	8	-31
Cc1cccc(N2CCN(S(=O)(=O)c3ccc4c(c3)CCN4C(=O)CCC(=O)O)CC2C)c1 (stereo not given)	-11	0	7	11
CC(=O)N1CCc2cc(S(=O)(=O)CCC(=O)N3CCN(C(=O)c4ccco4)CC3)ccc21	-6	86*	7	6
C/C(=N\NC(=O)c1ccc(Cl)c(S(=O)(=O)Nc2ccccc2Cl)c1)c1ccncc1	.	.	14	.
CC1=C(C(N)=O)C(c2ccc(Cl)cc2Cl)n2ncnc2N1 (stereo not given)	96*	63	7	-96
Nc1ccc2nc(-c3ccccc3)[nH]c2c1	7	-16	57*	-7
CC1(C)CC(=O)C(C=Nc2ccncc2)=C(O)C1	1	5	.	-1
CC(=O)Oc1cccc(N2C(=O)C3CC=CCC3C2=O)c1 (stereo not given)	-30	89*	5	30
SMILES	NFkB transloc inh	HUVEC tox IL1B	Measles CPE	NFkB transloc pot
COc1ccc(C2(O)CC3CCC(C2)N3c2nc(C)cc(C)c2C#N)cc1 (stereo not given)	0	-19	8	0
Cc1ccc(S(=O)(=O)N2CCCCC2)cc1NC(=O)c1ccc2c(=O)n3c(nc2c1)CCCCC3	.	.	7	.
COC(=O)CCCCCNc1ccc(C(=O)OC)cc1N	-6	8	30*	6
COc1ccc([N+](=O)[O-])cc1C1NN=C(c2ccccc2O)S1 (stereo not given)	33*	4	10	-33
CCCCC(=O)Nc1ccc(Br)cc1C(=O)O	-1	-11	55*	1
CCN(CC)S(=O)(=O)c1cccc(C(=O)N[C@H](C(=O)OCC(=O)Nc2ccccc2)C(C)C)c1	-2	0	9	2
O=C(NC1CCN(Cc2ccccc2)CC1)C1CCCN(S(=O)(=O)c2cccc3nonc23)C1 (stereo not given)	46*	-21	14	-46
